Bioassay records (PubChem BioAssay)
Compounds with a hit are over-represented: about 21% of the library has one in this group of screens.
HCMV antiviral – qHTS Assay for inhibitors of the human cytomegalovirus (HCMV); HFF cells, HCMV-luciferase reporter, 72 h; hits give low values; activity change, negative = inhibition, % at 57.5 µM; 4.5% of 410,000 active; AID 1259415, 2018; in the data active = activity change below about -60%; inconclusive = no clear call, values can overlap the other calls; inactive = above about -39%; note: % is set by controls: 0 for no effect and ±100 for the full control effect
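Two-dose cell screen: HFF monolayers treated with compounds and infected with luciferase-expressing HCMV at 1 PFU/cell, 72 h at 37C, then lysed for luciferase measurement.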
Cycloheximide cs – Cycloheximide Counterscreen for Small Molecule Inhibitors of Shiga Toxin. cell reporter, cycloheximide protein synthesis inhibition counterscreen. max response, %. 12% of 300,000 active. AID 2314, 2010; in the data active = max response mostly above about 13%, no sharp cut-off; inactive = mostly below about 14%; note: read at 38.3 µM for the half of the compounds with a filed dose; 0% is about no effect
Shiga inhibitor – A qHTS for Small Molecule Inhibitors of Shiga Toxin; Vero cells, Shiga toxin protein synthesis inhibition reporter; AID 2315, 2010; inhibition, % at 38.7 µM; 9.2% of 290,000 active; in the data active = inhibition mostly above about 28%, no sharp cut-off; inactive = mostly below about 43%; note: 0% is about no effect
Pf growth 96h – Primary qHTS for delayed death inhibitors of the malarial parasite plastid, 96 hour incubation; P. falciparum luciferase reporter growth, 96 h; Potency, µM (doses to about 28.7 µM), without a hit: at the top dose activity change, negative = inhibition, usual class: inhibitors; 6.9% of 320,000 active; note: potency is the fitted concentration of half-maximal effect; % is set by controls: 0 for no effect and ±100 for the full control effect
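Two-generation exposure (96 h) targets delayed-death phenotype. Reporter parasites carrying integrated firefly luciferase, in red cells at 2% hematocrit and 0.05% parasitemia final, kept at 37 C, 5% CO2; luminescence loss indicates inhibition.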
Pf growth 48h – Primary qHTS for delayed death inhibitors of the malarial parasite plastid, 48 hour incubation; P. falciparum luciferase growth in erythrocytes, 48 h; Potency, µM (doses to about 28.7 µM), for the others: top-dose activity change, negative = inhibition, most hits filed as inhibitors; 5.9% of 310,000 active; note: potency is the fitted concentration of half-maximal effect; % is set by controls: 0 for no effect and ±100 for the full control effect
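Parasite viability was followed by luminescence of a genomically integrated firefly luciferase. Cultures held 0.1% parasitemia at 2% hematocrit (final), incubated under 5% CO2 at 37 C.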
HCV inh – qHTS Assay for Inhibitors of Hepatitis C Virus (HCV) | 3.4% of 340,000 active | Potency, µM (titrated, usually from 41.8 µM), for inactives: top-dose activity change, negative = inhibition, most hits filed as inhibitors | AID 651820, 2012 | Huh7.5.1 HCVcc-Cre infection, luciferase reporter, 44 h; note: potency is the fitted concentration of half-maximal effect; % is set by controls: 0 for no effect and ±100 for the full control effect
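Antiviral activity was scored by luciferase reporter output from cells infected with HCVcc-Cre (~0.5 moi) in presence of compound, 44 h infection period, cells seeded 1,000/well 4 h prior.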
* marks the source's active call; other numbers are inactive results; u = inconclusive; x = no result given; ! = not active in a repeat; [ ] = remark or other dose. Unless noted, calls come from the whole dose curve; as a rule, active = well fitted inhibition curve with a large enough effect; inconclusive = small, poorly fitted or top-dose-only effect, or another doubt; inactive = no such curve, though single readings can be large or run the other way.

SMILES	HCMV antiviral	Cycloheximide cs	Shiga inhibitor	Pf growth 96h	Pf growth 48h	HCV inh
CCOc1ccc(S(=O)(=O)NCC(c2cccs2)S(=O)(=O)c2ccc(C)cc2)cc1 (centres undefined)	-37	x	x	x	x	x
COc1ccccc1-c1sc2ccccc2c1-c1ccccc1OC	-5	x	x	2.6µM*	13µM*	u
COc1cc(OC)cc(C(=O)NC(=S)NNC(=O)c2cnccn2)c1	-89*	1	2	u	-23%	u
CCc1ccc(-n2nc(CO)c(C(=O)NCc3ccccc3OC)n2)cc1	42	x	x	x	x	x
CCOc1ccc(/C=C/c2c([N+](=O)[O-])c(=O)n(C)c(=O)n2C)cc1	-75*	-1	-14	1%	u	10%
CCc1ccc(Sc2cc(C(=O)NCCCN3CCCC(C)C3)c3ccccc3n2)cc1 (centres undefined)	-61*	x	x	x	x	x
Cc1cccc(N2CCN(Cc3nnc(-c4ccc5c(c4)OCO5)o3)CC2)c1C	7	x	x	x	x	x
COCCN(C(=O)CCC(=O)Nc1cc(C)on1)C(C(=O)NC(C)(C)C)c1ccccc1Cl (centres undefined)	-63*	-7	24	u	0%	21%
COc1cccc(OCCNC(=O)c2cc(OC)c(OC)c(OC)c2)c1	x	-2	-4	10%	-4%	u
COc1cccc(CNS(=O)(=O)c2ccccc2Br)c1	7	x	x	x	x	x
Cc1cc(C)c(C#N)c(Sc2nc(C)c([N+](=O)[O-])c(C)c2C#N)n1	-38	x	x	x	x	x
N=C1SC(c2ccccc2)C(=O)N1c1ncc(Cc2ccccc2)s1 (centres undefined)	-13	18*	56*	u	u	9%
CSCCC(NS(=O)(=O)c1ccc2c(c1)oc(=O)n2C)C(=O)NC1CCN(Cc2ccccc2)CC1 (centres undefined)	-4	18	-15	1.9µM*	8%	9%
CCCN(CCC)CCNC(=O)C1CCCN(S(=O)(=O)c2ccc3c(c2)oc(=O)n3C)C1 (centres undefined)	31	8	-15	0%	u	x
CC(OC(=O)c1cccc(-n2cnnn2)c1)C(=O)NCc1ccccc1 (centres undefined)	-6	x	x	14%	9%	15%
COc1ccc(OC)c(C(C)NC(=O)C23CC4CC(CC(C4)C2)C3)c1 (centres undefined)	3	-5	x	-21%	-5%	u
O=C(NCCN1CCCCC1)c1cc(OCC(F)(F)F)ccc1OCC(F)(F)F	26	-2	-9	53%	45%	-4%
CC(=O)COc1ccc2c(C)c(-c3ccccc3)c(=O)oc2c1	28	45*	58*	146%	155%	-7%
CC(NC(=O)c1ccco1)C(c1cccs1)N1CCN(c2ccccc2)CC1 (centres undefined)	-30	-2	-6	13µM*	12µM*	-17%
CCOCCCN(C(=O)c1snc(C(N)=O)c1N)C(C(=O)NC1CCCC1)c1ccc(F)cc1 (centres undefined)	16	-11	18	u	u	u
CN1C(=O)CS/C1=N\NC(=O)COc1cccc2cccnc12	-18	-2	-5	-2%	17%	11%
O=C(CSc1ccccn1)Nc1nc2ccccc2s1	-66*	28*	19	2.9µM*	45%	-19%
CCOc1ccc(C(=O)NCCn2cc(SCC(=O)Nc3cc(C)on3)c3ccccc32)cc1	23	15*	18	x	u	-28%
COc1ccc2c(c1)c(CC(=O)NCc1cc([N+](=O)[O-])ccc1O)c(C)n2C(=O)c1ccc(Cl)cc1	x	-2	-18	5.9µM*	u	u
O=C(CSc1ncccc1C(=O)O)Nc1ccc2c(c1)OCCO2	16	100*	82*	55%	34%	12%
SMILES	HCMV antiviral	Cycloheximide cs	Shiga inhibitor	Pf growth 96h	Pf growth 48h	HCV inh
O=C(O)Cc1sc(Nc2ccc(F)cc2)nc1-c1cccs1	29	30*	60*	76%	59%	-2%
CCN(c1ccccc1)S(=O)(=O)c1ccc(OC)c(NC(=O)c2ccco2)c1	-16	x	x	x	x	x
CCCCC(=O)OCC(=O)C1(O)Cc2c(O)c3c(c(O)c2C(OC2CC(NC(=O)C(F)(F)F)C(O)C(C)O2)C1)C(=O)c1c(OC)cccc1C3=O (centres undefined)	-98*	x	x	x	x	3.5µM*
O=C(CSc1ncnc2ccccc12)Nc1ccc2c(c1)OCO2	u	17	-3	33%	-15%	u
CC1CCN(C(=O)c2ccc(N3C(=O)C4CCC(C)CC4C3=O)cc2)CC1 (centres undefined)	-28	-1	15	52%	u	3%
O=C(CSc1cccc[n+]1[O-])c1cc2ccccc2o1	x	131*	140*	4.1µM*	x	15%
Cc1ccc(NC(=O)c2ccc(OC(=O)c3ccco3)cc2)cc1	139	36*	73*	4%	189%	11%
O=C(Nc1ccc(N2CCCC2)cc1)c1cccc(F)c1	139	54*	145*	-71%	-62%	u
O=C(NCCC1CCCCN1S(=O)(=O)c1ccc(Cl)cc1)C(=O)NCc1cccnc1 (centres undefined)	-31	x	x	u	u	6%
Clc1ccc(Cn2cnc3ccccc32)cc1	-70*	-2	-12	2%	u	u
COc1ccc(CCN2C(=O)NC(NS(=O)(=O)c3ccc(NC(C)=O)cc3)(C(F)(F)F)C2=O)cc1OC (centres undefined)	15	-7	-12	6%	9%	22%
CCc1nn(C(CC)C(=O)NCCCc2ccccc2)c(=O)c2cc3occc3n12 (centres undefined)	-24	-1	8	-13%	49%	u
CCOC(=O)c1ccc(NC(=S)N2CCC(O)CC2)cc1	-3	39*	66	14%	73%	8%
CC(=O)Nc1ccc2nc(C)n(Cc3ccc(Cl)cc3)c(=O)c2c1	37	28*	53*	-3%	5%	-20%
CC(=O)N1c2ccc(S(=O)(=O)NCc3ccc(Cl)cc3)cc2CC1C (centres undefined)	-38	x	x	x	x	x
O=C(CSc1ccccc1C(=O)O)NC12CC3CC(CC(C3)C1)C2	-11	2	20	11%	6%	12%
COc1ccc2c(c1)c(CC(=O)Nc1cc(C)ccc1C)c(C)n2C(=O)c1ccc(Cl)cc1	-13	6	10	12µM*	u	-19%
CCCCNC(=O)NS(=O)(=O)c1ccc(CO)cc1	x	-10	-15	x	x	x
CCOc1cc(/C=C2\CCCC(C(=O)C(F)(F)F)=C2O)ccc1O	22	-3	12	-5%	u	6%
CCc1cccc(CC)c1NC(=O)c1cc(S(=O)(=O)N2CCc3ccccc32)cn1C	-30	x	x	x	x	x
Cc1nn(-c2ccccc2)c2nc(-c3ccncc3)cc(C(=O)NCc3ccco3)c12	87	2	2	10µM*	3.7µM*	u
O=C(Cc1ccc(Br)cc1)Nc1cccc(Cl)c1	u	21*	22	-8%	6%[5.75 µM]	-1%
Cc1ncsc1C(=O)N1N=C2/C(=C/c3ccc(N4CCOCC4)cc3)CCCC2C1c1ccc(N2CCOCC2)cc1 (centres undefined)	x	34	3	5.2µM*	u	x
COCCN(CCOC)S(=O)(=O)c1ccc(C(=O)Nc2ccc([N+](=O)[O-])cc2OC)cc1	15	-5	0	u	17%	-13%
CCOC(=O)c1ccc2oc(=O)n(Cc3ccccc3)c2c1	-37	x	x	x	x	x
CC(C)N(C(=O)NC(=O)Nc1ccccn1)S(C)(=O)=O	63	6	-7	50%	4%	6%
